Growth data for 7 molecules are collected here from PubChem BioAssay (NCI).

Among the test systems are NCI-H23 lung; NCI-H226 lung; NCI-H322M lung; HOP-62 NSCLC; NCI-H460 lung; HOP-92 NSCLC; NCI-H522 lung; A549/ATCC NSCLC; 786-0 renal; COLO 205 colon; DU-145 prostate; K-562 leukemia; MALME-3M melanoma; MDA-MB-231 breast; RXF 393 renal; SF-268 CNS; SF-295 CNS; SF-539 CNS; UACC-257 melanoma; M14 melanoma.
What all share (test): NCI-60 one-dose screen, 48 h (100 = growth as untreated, 0 = no growth, -100 = all killed)
Details in all cases: 10 µM unless noted

Compounds without any hit were thinned out: in the full panel of roughly 83,000, 20% have a hit.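 The test compound was applied at a single concentration to cells in 96-well plates for 48 hours, and percent growth was recorded.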 A number with no mark means an inactive call. The source made the active and inactive calls. Rule for the calls: active = growth percent below 10; inactive = the rest.

For `O=C1C(Cl)=C(Nc2ccc(S(=O)(=O)N3CCOCC3)cc2)C(=O)c2ccccc21`, the growth in the assay on NCI-H23 lung is 83.5%; in the assay on NCI-H226 lung, 84.5%; with NCI-H322M lung, 99.8%; in the assay on HOP-62 NSCLC it was 86.3%; in the assay on NCI-H460 lung, 94.9%; with HOP-92 NSCLC, 25.7%. The growth in the assay with NCI-H522 lung is 21%; in the assay with A549/ATCC NSCLC, 80.8%; in the assay with 786-0 renal, 71%; with COLO 205 colon, 104%; with DU-145 prostate, 101%; with K-562 leukemia, 6.71% (active). Besides, the growth in the assay with MALME-3M melanoma is 71.6%; in the assay on MDA-MB-231 breast, 31.3%; in the assay on RXF 393 renal, 56.4%; in the assay with SF-268 CNS it was 78.3%; in the assay on SF-295 CNS it was 99.7%; with SF-539 CNS, 2.06% (active). Further, the growth in the assay on UACC-257 melanoma is 66.4%; in the assay with M14 melanoma it was 44.2%.

As for `COc1ccc(/C=C(\C#N)n2nnc3ccc(Cl)cc32)cc1`, the growth was 71% in the assay on NCI-H23 lung; 105% in the assay on NCI-H226 lung; 80.8% in the assay with NCI-H322M lung; 111% in the assay with HOP-62 NSCLC; 83.9% in the assay on NCI-H460 lung; 74.2% in the assay on HOP-92 NSCLC. Further, the growth with NCI-H522 lung is 17.8%; with A549/ATCC NSCLC it was 58.9%; with 786-0 renal, 39.8%; in the assay on COLO 205 colon, 83.1%; in the assay with DU-145 prostate, 64.5%; with K-562 leukemia, 21.2%. In addition, the growth with MALME-3M melanoma is 79.5%; in the assay with MDA-MB-231 breast, 76.1%; in the assay with RXF 393 renal, 48.7%; in the assay with SF-268 CNS, 76.1%; in the assay on SF-295 CNS, 85.7%; in the assay with SF-539 CNS it was 53.2%. The figures for the growth with UACC-257 melanoma and with M14 melanoma were 76.3% and 58.1%, respectively.

Take `CC(=O)N1N=C(c2ccc(Nc3nc(Nc4ccccc4)nc(Nc4ccccc4)n3)cc2)CC1c1cccc([N+](=O)[O-])c1` (stereo not given): the growth with NCI-H23 lung is 94.6%; in the assay with NCI-H226 lung, 113%; with NCI-H322M lung it was 96.2%; with HOP-62 NSCLC, 78.8%; in the assay with NCI-H460 lung, 107%; with HOP-92 NSCLC it was 56.8%. Further, the growth in the assay on NCI-H522 lung is 104%; in the assay with A549/ATCC NSCLC, 93.3%; in the assay on 786-0 renal it was 89.9%; in the assay on COLO 205 colon, 88.1%; with DU-145 prostate, 102%; in the assay on K-562 leukemia it was 80.8%. Also, the growth in the assay on MALME-3M melanoma is 136%; with MDA-MB-231 breast, 73.7%; in the assay with RXF 393 renal, -0.925% (active); in the assay on SF-268 CNS, 109%; in the assay on SF-295 CNS, 104%; in the assay with SF-539 CNS, 89.8%. Further, the growth was 92.3% in the assay with UACC-257 melanoma and 94.8% in the assay with M14 melanoma.

As for `c1ccc2cc(C[n+]3ccn(CCCCCCCCCCn4cc[n+](Cc5ccc6ccccc6c5)c4)c3)ccc2c1`, the growth in the assay with NCI-H23 lung is 5.67% (active); in the assay with NCI-H226 lung, 39.5%; with NCI-H322M lung, 34.5%; in the assay with HOP-62 NSCLC, -4.86% (active); with NCI-H460 lung it was 11%; with HOP-92 NSCLC, -23.6% (active). Moreover, the growth in the assay with NCI-H522 lung is -72.3% (active); with A549/ATCC NSCLC it was 18.5%; in the assay on 786-0 renal, 35.6%; in the assay on COLO 205 colon it was -81.1% (active); in the assay with DU-145 prostate, 28.4%; in the assay with K-562 leukemia it was 8.6% (active). Further, the growth with MALME-3M melanoma was -20.4% (active); in the assay on MDA-MB-231 breast it was 16.5%; in the assay on RXF 393 renal, 9.07% (active); with SF-268 CNS, 13.7%; with SF-295 CNS, 16.5%; in the assay with SF-539 CNS, 10.4%. The growth is -13.8% (active) in the assay on UACC-257 melanoma and 31.8% with M14 melanoma.

In the case of `COc1ccc(C(=O)c2cc3c(N)c(C(=O)Nc4ccc(C)cc4)sc3nc2C)cc1`, the growth in the assay on NCI-H23 lung was 43.3%; in the assay on NCI-H226 lung it was 57.2%; in the assay on NCI-H322M lung it was 48.9%; in the assay on HOP-62 NSCLC, 36.3%; with NCI-H460 lung, 4.1% (active); in the assay on HOP-92 NSCLC, 70.8%. Further, the growth was 13.3% in the assay on NCI-H522 lung; 22.3% with A549/ATCC NSCLC; 42.9% with 786-0 renal; 18.7% in the assay on COLO 205 colon; 17.3% in the assay with DU-145 prostate; 13.6% in the assay on K-562 leukemia. Moreover, the growth with MALME-3M melanoma is 36.1%; in the assay on MDA-MB-231 breast, 22%; in the assay on RXF 393 renal, -20.4% (active); in the assay with SF-268 CNS, 39.4%; in the assay with SF-295 CNS, 10% (active); in the assay on SF-539 CNS it was -16% (active). The figures for the growth in the assay on UACC-257 melanoma and in the assay with M14 melanoma were 58.1% and 17.3%, respectively.

In the case of `c1ccc([P+](c2ccccc2)(c2ccccc2)c2ccc3c4ccc([P+](c5ccccc5)(c5ccccc5)c5ccccc5)c5cccc(c6cccc2c63)c54)cc1`, the growth in the assay on NCI-H23 lung was 8.37% (active); with NCI-H226 lung it was 15.7%; in the assay on NCI-H322M lung, 17.8%; in the assay with HOP-62 NSCLC, 14.1%; in the assay with NCI-H460 lung, 4.26% (active); with HOP-92 NSCLC it was 9.54% (active). Besides, the growth with NCI-H522 lung is 6.86% (active); with A549/ATCC NSCLC it was 11%; with 786-0 renal, 40.7%; with COLO 205 colon it was 1.4% (active); with DU-145 prostate, 19.5%; with K-562 leukemia it was 11.8%. For the same molecule, the growth with MALME-3M melanoma is -13% (active); with MDA-MB-231 breast it was 9.37% (active); in the assay with RXF 393 renal it was 42.5%; in the assay on SF-268 CNS, 24.4%; in the assay on SF-295 CNS it was 3.75% (active); in the assay on SF-539 CNS, -27.1% (active). For the same molecule, the growth with UACC-257 melanoma is 15.2%; with M14 melanoma it was 15.4%.

Turning to `CCC(C)N(CCNc1cc(OC)cc2cccnc12)CC(C)C` (stereo not given), the growth with NCI-H23 lung was 86.5%; in the assay with NCI-H226 lung it was 92.7%; in the assay with NCI-H322M lung, 95.2%; with HOP-62 NSCLC it was 107%; in the assay on NCI-H460 lung, 98%; with HOP-92 NSCLC, 105%. For the same molecule, the growth was 82.8% in the assay on NCI-H522 lung; 102% in the assay on A549/ATCC NSCLC; 117% with 786-0 renal; 96.6% with COLO 205 colon; 112% in the assay with DU-145 prostate; 83.1% with K-562 leukemia. The growth in the assay on MALME-3M melanoma was 119%; in the assay with MDA-MB-231 breast, 87.8%; in the assay with RXF 393 renal, 122%; in the assay with SF-268 CNS, 96.4%; with SF-295 CNS it was 110%; in the assay on SF-539 CNS, 115%. The results for the growth in the assay on UACC-257 melanoma and in the assay with M14 melanoma were 99.8% and 110%, respectively.
